According to PubChem BioAssay (Tox21):
Where “and” joins values, the source holds several entries; their conditions need not be identical. Identical values can stand only once. Inconclusive results are not listed. A call without a number means that no potency is given here. Calls of active or inactive are those of the source. Unless noted, calls follow the shape of the dose curve; as a rule, active = well fitted curve in the direction sought with a large enough effect in the repeat runs; inconclusive = weak or mixed curves; inactive = no such curve, though single readings can be large; an effect the other way counts as inactive or inconclusive.

Legend:
[1] = qHTS assay for small molecule agonists of the p53 signaling pathway (AID 651631; calls by dose curve; also: nearly all actives have a fitted effect of over 15% in size; also: potency is read from the fitted curve at half-maximal effect)
How it was run: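 Stably transfected HCT-116 cells (beta-lactamase behind p53 response elements) get compounds after a 5 h settling period; 16 h later at 37 °C, FRET substrate is loaded and fluorescence read after 2 h.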

[2] = qHTS assay for small molecules that induce genotoxicity in human embryonic kidney cells expressing luciferase-tagged ATAD5 (AID 651632); also: nearly all actives have a fitted effect of over 15% in size
How it was run: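 A rise in luciferase signal from ATAD5-tagged HEK293T cells marks genetic stress. Cells were exposed to compounds for 16 hr at 37C, 5% CO2, then luciferase was quantified after a 30 min room-temperature incubation with Amplite.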

[3] = qHTS assay for small molecule agonists of the p53 signaling pathway - cell viability (AID 651633; calls by dose curve;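 also: p53RE-bla HCT reporter cells with a stable beta-lactamase p53 reporter; series mostly up to about 83 µM; nearly all actives have a fitted effect of over 30% in size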)
How it was run: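 p53RE-bla cells, seeded at 4,000 per well and rested 5 h at 37 C/5% CO2, received compounds in DMSO for 16 h at 37 C. CellTiter-Glo was then added, and luminescence was read after 30 min at room temperature to gauge cytotoxicity.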

[4] = qHTS assay for small molecule disruptors of the mitochondrial membrane potential - cell viability (AID 720634; calls by dose curve;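 also: human HepG2 liver cancer cells; series mostly up to about 83 µM; nearly all actives have a fitted effect of over 20% in size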)
How it was run: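 Cytotoxicity was quantified from ATP content by CellTiter-Glo luminescence in the same wells as the MMP dye read-out. HepG2 (2,000 cells/well) were plated overnight and exposed to compounds for 1 hr at 37 C.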

[5] = qHTS assay for small molecule disruptors of the mitochondrial membrane potential (AID 720635); also: potency is read from the fitted curve at half-maximal effect
How it was run: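 HepG2 cells (2,000/well) attached overnight at 37C, then took compound for 1 hr at 37C, 5% CO2. Mito-MPS dye was added for 30 min; fluorescence was read at 490/535 nm (monomers) and 540/590 nm (aggregates).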

[6] = qHTS assay to test for compound auto fluorescence at 590 nm (red) in HepG2 cells (AID 720674)
How it was run: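 Rose Bengal sodium served as the red fluorophore standard. HepG2 monolayers (overnight attachment, MEM with 10% FBS) were exposed to test compounds for 1 hr at 37 C and read at Ex 540/Em 590 nm.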

[7] = qHTS assay to test for compound auto fluorescence at 535 nm (green) in HepG2 cells (AID 720675)
[8] = qHTS assay to test for compound auto fluorescence at 460 nm (blue) in HEK293 cells (AID 720678)
How it was run: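 Cells were seeded and left to adhere for 4-5 hr at 37C. Compounds were then pin-transferred. After an overnight incubation at 37C under 5% CO2, intrinsic fluorescence at 405/460 nm was measured and referenced to triamterene.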

[9] = qHTS assay to test for compound auto fluorescence at 590 nm (red) in HEK293 cells (AID 720679)
How it was run: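 Each well held 2,000 HEK293 cells in medium containing 10% dialyzed FBS. Following 4-5 hr attachment at 37C, 23 nL test compound or DMSO was added; plates sat overnight, and red fluorescence (540/590nm) was recorded.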

[10] = qHTS assay to test for compound auto fluorescence at 535 nm (green) in HEK293 cells (AID 720680)
[11] = qHTS assay to test for compound auto fluorescence at 460 nm (blue) in HEK293 cell free culture (AID 720681)
How it was run: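 Test compounds were pinned into cell-free culture medium (DMEM with 10% FBS) and fluorescence was read directly at Ex/Em 405/460 nm. Signals were expressed as fluorescence equivalents of triamterene, with DMSO vehicle as control.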

[12] = qHTS assay to test for compound auto fluorescence at 535 nm (green) in HEK293 cell free culture (AID 720682)
How it was run: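 Using fluorescein as calibrant, autofluorescence was quantified at 485/535 nm in cell-free DMEM containing 10% FBS after pintool addition of compound or vehicle.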

[13] = qHTS assay to test for compound auto fluorescence at 590 nm (red) in HEK293 cell free culture (AID 720683)
How it was run: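 Tox21 10K library compounds were pinned into cell-free DMEM with 10% FBS and fluorescence was read at excitation 540 nm. Activity is expressed as Rose Bengal sodium equivalency.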

[14] = qHTS assay to test for compound auto fluorescence at 590 nm (red) in HepG2 cell free culture (AID 720684)
How it was run: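 Readout: intrinsic compound fluorescence at 590 nm emission after 540 nm excitation, scaled to Rose Bengal sodium. Matrix was cell-free MEM with 10% FBS; DMSO vehicle wells served as control.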

[15] = qHTS assay to test for compound auto fluorescence at 460 nm (blue) in HepG2 cell free culture (AID 720685)
How it was run: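 Cell-free plates of MEM plus 10% FBS received 23 nL compound or DMSO vehicle; blue-channel (405/460 nm) intensity scored against triamterene as reference fluorophore.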

[16] = qHTS assay to test for compound auto fluorescence at 535 nm (green) in HepG2 cell free culture (AID 720686)
[17] = qHTS assay to test for compound auto fluorescence at 460 nm (blue) in HepG2 cells (AID 720687)
How it was run: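 Cells (2,000/well in MEM with 10% FBS) attached overnight at 37 C, then were exposed to compound or DMSO for 1 hr at 37 C, 5% CO2. Fluorescence read at Ex/Em 405/460 nm, expressed as triamterene-equivalent signal.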

[18] = biological target: Glucocorticoid receptor (Homo sapiens) (UniProt P04150); experiment: qHTS assay to identify small molecule agonists of the glucocorticoid receptor (GR) signaling pathway (AID 720691; active = well fitted activation curve with a large enough effect in the signal ratio in the repeat runs, not every such curve was filed as active; the % refers to the signal ratio)
Chain of Glucocorticoid receptor (Homo sapiens) (P04150 whole entry, looked up): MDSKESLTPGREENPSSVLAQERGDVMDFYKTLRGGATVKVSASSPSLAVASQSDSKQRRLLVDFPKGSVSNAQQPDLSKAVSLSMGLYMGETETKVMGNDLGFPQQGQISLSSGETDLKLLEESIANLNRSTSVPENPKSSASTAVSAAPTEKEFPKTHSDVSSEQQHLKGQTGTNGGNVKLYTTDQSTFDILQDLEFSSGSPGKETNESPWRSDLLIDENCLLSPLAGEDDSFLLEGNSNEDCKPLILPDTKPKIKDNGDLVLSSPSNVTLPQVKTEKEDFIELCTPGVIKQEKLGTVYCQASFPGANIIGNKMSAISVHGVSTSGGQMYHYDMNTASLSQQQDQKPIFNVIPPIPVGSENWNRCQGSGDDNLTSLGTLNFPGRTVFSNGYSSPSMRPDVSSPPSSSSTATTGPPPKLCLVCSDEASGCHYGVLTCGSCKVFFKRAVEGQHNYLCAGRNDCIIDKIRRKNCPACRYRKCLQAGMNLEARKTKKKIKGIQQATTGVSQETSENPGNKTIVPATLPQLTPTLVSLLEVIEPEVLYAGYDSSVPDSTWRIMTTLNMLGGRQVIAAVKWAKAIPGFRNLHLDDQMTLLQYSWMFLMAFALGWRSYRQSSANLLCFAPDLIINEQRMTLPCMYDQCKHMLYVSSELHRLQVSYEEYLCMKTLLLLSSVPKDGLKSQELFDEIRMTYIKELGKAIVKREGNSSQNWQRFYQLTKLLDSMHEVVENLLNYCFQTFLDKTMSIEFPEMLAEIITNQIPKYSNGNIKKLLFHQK
How it was run: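 Agonist-mode qHTS in HeLa cells stably expressing a glucocorticoid-response-element beta-lactamase reporter. Fluorescence intensity read with FRET substrate (2 h, room temperature) after 18 h compound treatment at 37 C.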

[19] = biological target: Glucocorticoid receptor (Homo sapiens) (UniProt P04150); experiment: qHTS assay to identify small molecule antagonists of the glucocorticoid receptor (GR) signaling pathway (AID 720692; active = well fitted inhibition curve with a large enough effect in the signal ratio in the repeat runs, not every such curve was filed as active; the % refers to the signal ratio; also: potency is read from the fitted curve at half-maximal effect)
How it was run: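 Inhibition of dexamethasone-driven (5 nM final) beta-lactamase expression was measured in GRE-reporter HeLa cells over 18 h at 37C. Fluorescence was read after 2 h with the B/G FRET substrate at room temperature.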

[20] = qHTS assay for small molecules that induce genotoxicity in human embryonic kidney cells expressing luciferase-tagged ATAD5 - cell viability (AID 651634; calls by dose curve; also: nearly all actives have a fitted effect of over 25% in size)
How it was run: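 Cytotoxicity counter-readout: after 15.5 hr compound treatment at 37C, live-cell protease activity in ATAD5-luciferase HEK293T cells measured by CellTiter-Fluor fluorescence, 30 min development at 37C.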

CC(C)[N+](C)(CCOC(=O)C1c2ccccc2Oc2ccccc21)C(C)C
Potency [1]: inactive | Potency [2]: inactive | Potency [3]: inactive | Potency [4]: inactive | Potency [5]: inactive | Potency [6]: inactive | Potency [7]: inactive | outcome [8]: inactive | Potency [9]: inactive | Potency [10]: inactive | Potency [11]: inactive | Potency [12]: inactive | Potency [13]: inactive | Potency [14]: inactive | Potency [15]: inactive | Potency [16]: inactive | Potency [17]: inactive | Potency [18]: inactive | Potency [19]: inactive

O=C(O)CCCC(=O)O
Potency [1]: inactive | Potency [2]: inactive | Potency [3]: inactive | Potency [4]: inactive | Potency [5]: inactive | Potency [6]: inactive | Potency [7]: inactive | outcome [8]: inactive | Potency [9]: inactive | Potency [10]: inactive | Potency [11]: inactive | Potency [12]: inactive | Potency [14]: inactive | Potency [15]: inactive | Potency [16]: inactive | Potency [17]: inactive | Potency [18]: inactive | Potency [19]: inactive

c1ccc2ncccc2c1
Potency [1]: inactive | Potency [2]: inactive | Potency [3]: inactive | Potency [4]: inactive | Potency [5]: inactive | Potency [6]: inactive | Potency [7]: inactive | outcome [8]: inactive | Potency [9]: inactive | Potency [10]: inactive | Potency [11]: inactive | Potency [12]: inactive | Potency [14]: inactive | Potency [15]: inactive | Potency [17]: inactive | Potency [18]: inactive | Potency [19]: inactive

COCCOCCOCCO
Potency [1]: inactive | Potency [2]: inactive | Potency [3]: inactive | Potency [20]: inactive | Potency [6]: inactive | Potency [7]: inactive | outcome [8]: inactive | Potency [9]: inactive | Potency [10]: inactive | Potency [11]: inactive | Potency [12]: inactive | Potency [14]: inactive | Potency [15]: inactive | Potency [17]: inactive | Potency [18]: inactive | Potency [19]: inactive

C[C@]12CC[C@@H]3c4ccc(O)cc4CC[C@H]3[C@@H]1CC[C@H]2O
Potency [1]: 15.6 µM (active) and 27.3 µM (active) | Potency [2]: inactive | Potency [3]: inactive | Potency [5]: 27.8 µM (active) and 27.3 µM (active) | Potency [6]: inactive | Potency [7]: inactive | outcome [8]: inactive | Potency [9]: inactive | Potency [10]: inactive | Potency [11]: inactive | Potency [12]: inactive | Potency [13]: inactive | Potency [14]: inactive | Potency [15]: inactive | Potency [16]: inactive | Potency [17]: inactive | Potency [18]: inactive | Potency [19]: 6.27 µM (active)

CCCCCCCCCCCCO
Potency [1]: inactive | Potency [2]: inactive | Potency [3]: inactive | Potency [4]: inactive | Potency [5]: inactive | Potency [6]: inactive | Potency [7]: inactive | outcome [8]: inactive | Potency [9]: inactive | Potency [10]: inactive | Potency [11]: inactive | Potency [12]: inactive | Potency [13]: inactive | Potency [14]: inactive | Potency [15]: inactive | Potency [17]: inactive

CCCOCCO
Potency [1]: inactive | Potency [2]: inactive | Potency [3]: inactive | Potency [4]: inactive | Potency [5]: inactive | Potency [6]: inactive | Potency [7]: inactive | outcome [8]: inactive | Potency [9]: inactive | Potency [10]: inactive | Potency [11]: inactive | Potency [12]: inactive | Potency [13]: inactive | Potency [14]: inactive | Potency [15]: inactive | Potency [17]: inactive | Potency [18]: inactive | Potency [19]: inactive

C/C=C/C(=O)N(CC)c1ccccc1C
Potency [1]: inactive | Potency [2]: inactive | Potency [3]: inactive | Potency [4]: inactive | Potency [5]: inactive | Potency [6]: inactive | Potency [7]: inactive | outcome [8]: inactive | Potency [9]: inactive | Potency [10]: inactive | Potency [11]: inactive | Potency [12]: inactive | Potency [13]: inactive | Potency [14]: inactive | Potency [15]: inactive | Potency [17]: inactive | Potency [18]: inactive | Potency [19]: inactive
